The values below come from PubChem BioAssay (NCI).

Test [1] is described as follows: NCI Yeast Anticancer Drug Screen. Data for the rad50 strain (AID 155).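 Note: 0% = growth of vehicle-only cultures of the same strain.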 The note with it: S. cerevisiae rad50 strain growth inhibition; at 50.0 µM; active compounds read high. The method in brief:
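A DNA repair-deficient yeast mutant serves as the test organism; compound-induced growth inhibition is calculated against vehicle-treated cells.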

Test [2] in a line: NCI Yeast Anticancer Drug Screen. Data for the mec2-1 strain (AID 157). The note with it: S. cerevisiae mec2-1 strain, at 50.0 µM, active compounds read high. An outline of the steps: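 Vehicle-treated cultures served as reference for growth inhibition of compound-exposed mec2-1 yeast.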
Test [3] can be described thus: NCI Yeast Anticancer Drug Screen. Data for the sgs1 mgt1 strain (AID 161).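 Note: 0% = growth of cultures given vehicle only.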 As to conditions: S. cerevisiae sgs1 mgt1 strain, at 50.0 µM, active compounds read high. An outline of the steps: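 Inhibition of yeast growth, normalised to vehicle-treated controls, is reported for a strain bearing genetic alterations in DNA damage repair.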
A short description of test [4]: NCI Yeast Anticancer Drug Screen. Data for the cln2 rad14 strain (AID 165).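 Note: 0% = growth equal to vehicle treated cultures.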 As to conditions: S. cerevisiae cln2 rad14 strain, at 50.0 µM, active compounds read high. An outline of the steps: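 Each compound was tested on cln2 rad14 yeast. Inhibition of growth was calculated against vehicle-exposed controls.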
A short description of test [5]: NCI Yeast Anticancer Drug Screen. Data for the bub3 strain (AID 167). As to conditions: S. cerevisiae bub3 mutant strain, at 50.0 µM, active compounds read high. The method in brief: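 Inhibition values come from growth of compound-treated mutant yeast normalised to vehicle-treated controls.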
Test [6] in a line: NCI Yeast Anticancer Drug Screen. Data for the mlh1 rad18 strain (AID 175). The note with it: S. cerevisiae mlh1 rad18 strain growth inhibition; at 50.0 µM; active compounds read high. An outline of the steps:
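Vehicle-treated cultures served as the reference for growth inhibition in a yeast strain carrying DNA damage repair alterations exposed to each compound.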

Compounds without any hit were thinned out: in the full panel of roughly 79,000, 15% have a hit. A number with no mark means an inactive call. The source made the active and inactive calls. Cut-off read from the data, not from the text of the source: active = growth inhibition above about 70%; inactive = the rest.

Regarding `C=C(Cl)C(=C)CCC(Cl)C(C)(C)Cl` (stereo not given), the growth inhibition in test [1] was 12.6%; in test [2], 9.4%; in test [3] it was -13.7%; in test [4] it was 2.5%; in test [5] it was -16.8%; in test [6] it was -8.4%.

Take `N#CCCC(C(=O)O)C(=O)CN1C(=O)c2ccccc2C1=O` (stereo not given): the growth inhibition in test [1] is 5.15%; in test [2] it was -7.95%; in test [3] it was 0.4%; in test [4], -7.75%; in test [5], 0.4%; in test [6] it was 7.6%.

In the case of `Cc1cc(C)c(C)c(Br)c1`, the growth inhibition is 5% in test [1]; 4.6% in test [2]; -0.55% in test [3]; -33.1% in test [4]; 2.4% in test [5]; 4.9% in test [6].

As to `COc1ccc(Nc2ccnc3cc(Cl)ccc23)cc1CCN`, the growth inhibition was 4.65% in test [1]; 8.85% in test [2]; 24% in test [3]; 10.6% in test [4]; -5.9% in test [5]; -5.8% in test [6].

Take `CCCCCCCCCCOC(=O)Nc1cccc(O)c1`: the growth inhibition in test [1] is 29.8%; in test [2], 92.8% (active); in test [3], 95.4% (active); in test [4], 18.9%; in test [5] it was 96.9% (active); in test [6], 86.5% (active).

In the case of `CCOC(=O)/C(C#N)=C/c1ccnc2ccccc12`, the growth inhibition is -39.7% in test [1]; -46.5% in test [2]; -30.8% in test [3]; -45.4% in test [4]; -29.1% in test [5]; -23.1% in test [6].

Consider `COc1cc(NCCCCC2CCCCN2)c2ncccc2c1` (stereo not given), for which the growth inhibition in test [1] is 15.7%; in test [2] it was 2%; in test [3], 39%; in test [4] it was -11.4%; in test [5], 55.5%; in test [6], 48.8%.

For the molecule `Cc1cc(C=O)c(C)[nH]1`, the growth inhibition in test [1] was 3.9%; in test [2] it was -3.55%; in test [3], -2.4%; in test [4], -11.2%; in test [5] it was 1.55%; in test [6] it was -4.4%.

On to `CC1(C)O[C@H]2[C@H](O)C[C@](O)(CO)C[C@H]2O1`, for which the growth inhibition in test [1] was 1.3%; in test [2], 3.85%; in test [3], -0.65%; in test [4], -27.6%; in test [5], -9.25%; in test [6], 1.25%.

`OC(CC1CCCCN1)c1ccc2c(c1)oc1ccccc12` (stereo not given): the growth inhibition in test [1] was 71.7% (active); in test [2], 56.9%; in test [3] it was 62.2%; in test [4], 56.2%; in test [5] it was 73.8% (active); in test [6], 75.6% (active).

Regarding `CCCCCCCCCCCc1cc(=O)n(-c2ccccc2)n1C`, the growth inhibition was 98.8% (active) in test [1]; 99.2% (active) in test [2]; 99.2% (active) in test [3]; 98.4% (active) in test [4]; 98.5% (active) in test [5]; 99% (active) in test [6].

For `CCOC(=O)C1CN2C(=O)CCC2C1=O` (stereo not given), the growth inhibition in test [1] was -5.65%; in test [2] it was 15.2%; in test [3], 8.7%; in test [4], -5.85%; in test [5] it was 15.4%; in test [6], 4.7%.

With `O=C(/C(=N/O)c1ccc(Cl)cc1)c1ccccc1`, the growth inhibition in test [1] was 99.5% (active); in test [2], 99.5% (active); in test [3], 99.4% (active); in test [4] it was 99% (active); in test [5], 99.3% (active); in test [6], 99.6% (active).

Turning to `N#C/C(=C\c1ccco1)c1ccc([N+](=O)[O-])cc1`, the growth inhibition was 16.2% in test [1]; 15.1% in test [2]; 25.6% in test [3]; -0.25% in test [4]; 42.3% in test [5]; 14.3% in test [6].

As to `c1cc2c3c(cccc3c1)N1C(=N2)Sc2nc3ccccc3nc21`, the growth inhibition in test [1] was 3.15%; in test [2], 13.5%; in test [3] it was -9.8%; in test [4] it was -5.2%; in test [5] it was 13.6%; in test [6] it was -3%.

Turning to `Cc1ccc(S(=O)(=O)Oc2nc3ccccc3nc2N(S(=O)(=O)c2ccc(C)cc2)S(=O)(=O)c2ccc(C)cc2)cc1`, the growth inhibition was -9.8% in test [1]; -1.3% in test [2]; 1.3% in test [3]; 10% in test [4]; 5.95% in test [5]; 17.7% in test [6].

Take `[O-][N+](O)=C1c2ccccc2-c2ccccc21`: the growth inhibition in test [1] is 7.4%; in test [2], 2.95%; in test [3] it was 0.65%; in test [4] it was -21.4%; in test [5], 3.75%; in test [6], 11.1%.

Take `CSS(=O)(=O)C(c1ccccc1)c1ccccc1`: the growth inhibition is -14.6% in test [1]; 2.55% in test [2]; -2.1% in test [3]; -2.45% in test [4]; 60.2% in test [5]; -14.8% in test [6].

Turning to `OC(COc1cccc(C(F)(F)F)c1)CN1CCN(c2ccccc2)CC1` (stereo not given), the growth inhibition was 83.7% (active) in test [1]; 83% (active) in test [2]; 93.5% (active) in test [3]; 86.7% (active) in test [4]; 75.4% (active) in test [5]; 87.3% (active) in test [6].

`CC1CCN(C(=O)c2cc(Nc3ccnc4cc(Cl)ccc34)ccc2O)CC1`: the growth inhibition in test [1] was -2.05%; in test [2], -3.4%; in test [3] it was -6.65%; in test [4], -4.35%; in test [5], -3.9%; in test [6], 7.6%.
